Source: PubChem BioAssay (NCI)
“And” between values parts separate entries of the source, which are not always exact repeats. Identical values can stand only once. Compounds without any hit were thinned out: in the full panel of roughly 83,000, 20% have a hit.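 Step 1: grow cells in 96-well plates. Step 2: add test compound at a single concentration. Step 3: incubate 48 h. Step 4: record percent growth.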 The source made the active and inactive calls. How the source made its calls: active means growth percent below 10; inactive means the rest.

system: MDA-MB-468 breast; assay: NCI-60 one-dose screen, 48 h (100 = growth as untreated, 0 = no growth, -100 = all killed); conditions: 10 µM unless noted

Compound | growth
O=C1Nc2cc(Cl)ccc2/C1=C\c1c(-c2ccc(F)cc2)nc2ccccn12 | -7.93% (active)
COc1cc2c(cc1OC)C1CCN3C(=O)CCC3N1CC2 (stereo not given) | 107% (inactive)
O=C(Nc1ccc(Oc2cccc(Cl)c2)c(Cl)c1)c1cccnn1 | 63.3% (inactive)
Cn1ccc2c(c1=O)C(=O)c1nccc3c1c-2nc1ccccc13 | -84.6% (active)
CCN(CC)CCN1CNC(=S)NC1 | 99.7% (inactive)
CCCCCCCCCCCCN1C(C)=CS/C1=C\C=C\c1scc(C)[n+]1CCCCCCCCCCCC | -23% (active)
COc1cc(/C=C2\COc3ccc(O)c(O)c3C2=O)cc(OC)c1 | -0.854% (active)
CCOC(C=O)OCC | 102% (inactive)
COc1ccc(OC)c(/C=C/c2nnc(Nc3ccccc3)o2)c1 | 103% (inactive)
Cc1n(Cc2ccc3ccccc3n2)cc[n+]1Cc1ccc2ccccc2n1 | 8.07% (active)
CCNC(=O)Oc1ccc(/C(=C(/C)Cc2ccc(OC)cc2)c2ccc(OCCN3CCCC3)cc2)cc1 | 61.9% (inactive)
O=C(/C=C1\C(=O)N(Cc2ccc([N+](=O)[O-])cc2)c2ccccc21)c1ccc(OCCN2CCCCC2)cc1 | -63.1% (active)
Clc1ccc(-c2ccc(CNCC3CCNCC3)o2)c(-c2ccccc2)c1 | -79.1% (active)
CC(Nc1c(C#N)cnc2ccc(-c3cnc(N)nc3)cc12)c1ccccc1 (stereo not given) | -9.18% (active)
CCOc1cc(C(C)(C)C)ccc1C1=N[C@H](c2ccc(Cl)cc2)[C@H](c2ccc(Cl)cc2)N1C(=O)N1CCN(CC#Cc2cccc3c2CN([C@@H]2CCC(=O)NC2=O)C3=O)CC1 | -21.9% (active)
CCN(CC)CCOc1ccc(/C(=C(\C)c2ccc(F)c(OC)c2)c2ccc(Cl)cc2)cc1 | -15.7% (active)
Cc1ccc(S(=O)(=O)Nc2ccc3cc([N+](=O)[O-])ccc3c2[N+](=O)[O-])cc1 | 54% (inactive) and 88.5% (inactive)
C=C(C)[C@@H]1CC[C@]2(C)[C@H](CC=C3[C@@H]4C[C@](C)(C(=O)N5CCN(C)CC5)CC[C@]4(C)CC[C@]32C)[C@@]1(C)CCC#N | 38.3% (inactive)

Compound | growth
Cc1c2c(cc3c1[nH]c1ccccc13)C=NCC2 | 80.2% (inactive)
COc1ccc(COC(C)=O)cc1 | 108% (inactive)
O=c1oc2ccc([N+](=O)[O-])cc2cc1Br | 101% (inactive)
CC(=O)N[C@H](C(=O)N[C@@H](CCCNC(=N)N)C(=O)N[C@@H](CCCCN)C(=O)N[C@@H](CCCNC(=N)N)C(=O)N[C@]1(C)CCCCCC/C=C\CCC[C@@](C)(C(=O)N[C@@H](CCCNC(=N)N)C(=O)N[C@@H](CCC(=O)O)C(=O)N[C@@H](CC(C)C)C(=O)N[C@H](C(=O)N[C@@H](CCC(=O)O)C(N)=O)C(C)C)NC(=O)[C@H](CCC(N)=O)NC(=O)[C@H](CC(C)C)NC(=O)[C@H](CC(C)C)NC(=O)[C@H](CCCNC(=N)N)NC(=O)[C@H](CCCNC(=N)N)NC(=O)[C@H](CC(C)C)NC1=O)C(C)C | 20.5% (inactive)
O=Nc1ccc(Nc2ccccc2)cc1 | -8.9% (active)
C#CCn1cc(/C=N/Nc2nc(-c3ccc(Br)cc3)cs2)c2ccccc21 | 105% (inactive)
Fc1ccc(-c2cc(C(Cl)Cl)no2)cc1 | 104% (inactive)
CCOC(=O)N/N=C\C(C)=N\NC(=O)OCC | 114% (inactive)
COc1ccccc1-n1cc(C#N)c(N)c1C(=O)c1ccc(Br)cc1 | 31.3% (inactive)
COc1cc(-c2cc(/C=C/C(=O)c3ccc(Cl)c(Cl)c3)[nH]n2)cc(OC)c1OC | 7.24% (active)
CC1(C)C2CC1C1(/C=N\Nc3ccccc3)C(C2)C(C#N)(C#N)C1(C#N)C#N (stereo not given) | 94.8% (inactive)
COc1ccc(/C=C2\COc3ccc(O)c(O)c3C2=O)c(OC)c1OC | 7.7% (active)
N#Cc1ncc(-c2cc(F)ccc2F)c(NC2CCCCCC2)n1 | 90.3% (inactive)
O=C1O[C@H]([C@H](O)CO)C(O)=C1O | 90% (inactive)
CC[C@H](C)C(=O)O[C@H]1CCC=C2C=C[C@H](C)C(CCC3C[C@@H](O)CC(=O)O3)[C@H]21 (stereo not given in full) | 75.4% (inactive)
O=C(O)c1ccc(-n2cc(/C=N/Nc3ccccc3)c(-c3ccc(F)cc3F)n2)cc1 | 89.3% (inactive)
O=C(CN1C(=O)S/C(=C\C(Cl)=C\c2ccccc2)C1=O)NC1CCS(=O)(=O)C1 (stereo not given) | 8.17% (active)
